# Source: article PMC12136788
# Where a chain is given by its changes, count along the chain named. Whole data set: some 24,000 sequences, median “enrichment r” near 0.99, cut for the highest 2% near 3.7. Only a selection was taken, and the highest values are over-represented in it overall.
# T1: UNK ZnF1-3 (human, UniProt Q9C0B0 31-174)
# T1 sequence: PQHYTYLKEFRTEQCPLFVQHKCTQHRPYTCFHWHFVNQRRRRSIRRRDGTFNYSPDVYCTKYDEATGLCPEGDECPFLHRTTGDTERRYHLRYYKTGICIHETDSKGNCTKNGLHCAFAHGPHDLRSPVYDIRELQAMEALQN
# B1: chr12:39756943:39756944:-_ENSG00000139116_ENST00000544797|hu_mus|hu_hu_hu_mus_False|48_78 (ssRNA)
# RNA: GGGAGUUCUACAGUCCGACGAUCGGUUUGGCUGUUACCCCCAAGGGAAUCCUGCAAUAGUCUUGUUAGCUUAGAGUCUCUGUAAGGGACAUGUGUGGCUCUCUUGCUCUUGUCCCCCAAGGCGCUGAUUACAUUCCCAAGAGCCAACAGAGGAUUGAGCAUCA
# B2: chr4:140309118:140309119:+_ENSG00000164134_ENST00000296543|hu_mus|FALSE|FALSE (ssRNA)
# RNA: GGGAGUUCUACAGUCCGACGAUCGUAUCCAGGAGGCAUGAAAGCCAAAGCAUAAGGGAAAAGCUUAUGACAACUUGCUCUGUAGGCUUCGGCAGCUUCUUUACAGUCUCCUAGGCUACCAUCACACAAGGCUUCCAACACCUCCAACAGAGGAUUGAGCAUCA
# B3: chr3:10015032:10015033:+_ENSMUSG00000027533_ENSMUST00000029046|mus_mus|mus_mus_mus_hu_True|1_58 (ssRNA)
# RNA: GGGAGUUCUACAGUCCGACGAUCGUUUUUACCAUCACAAGUGAUGAUACAAUCUGGCUUGGCCAUUGCGCCCAUUUUCCUAAGAGCUAUUCCCACUCCUAGCUCCUUCAUGUAUUCAUCAAAGCCUUUGCUGUCCAUCAGGCGCAACAGAGGAUUGAGCAUCA
# B4: 64658990_64660614_189_3pUTR_ENSMUSG00000024083_ENSMUST00000024889|mouse|control|control (ssRNA)
# RNA: GGGAGUUCUACAGUCCGACGAUCAUCCAAUGAACUGGAACCUGAGGUGUUCUCCUUUGGAACAUCGUCUAGUUCCAACACUUCAUAGUCAUCACCAGCCCGACCCAAGCUUCUUUCAUGCCUGGUCAUACAUGGCUUAAAACUCAACAGAGGAUUGAGCAUCA
# B5: 104713310_104714935_678_CDS_ENSG00000198431_ENST00000397736|human|control|control (ssRNA)
# RNA: GGGAGUUCUACAGUCCGACGAUCAGCGACAUAGGAUGCUCCAACAACCAGGGUCUUACCCGGGCAGUAAGGCAAGGAGAAAAGAUCAUCACUGCUGAUGCAGUAUUCUUUGUCACCAGGGAUGCCCAAGUAACGUGGUCUUUCCAACAGAGGAUUGAGCAUCA
# B6: chr11:4127340:4127341:+_ENSG00000167325_ENST00000300738|hu_mus|hu_hu_hu_mus_False|28_88 (ssRNA)
# RNA: GGGAGUUCUACAGUCCGACGAUCGGCAUAGUCAGGGUGCUUCGUGGUCAAGGUUGCGGCUGUCUCAGCAGCCAGGGUGUCCAGUUCCACUGUGGUGACCCCACUAUACAAGCCUUGGAUUACUUUCAUGGUGAUCUGAGCAGGCAACAGAGGAUUGAGCAUCA
# B7: chr16:94690093:94690094:+_ENSMUSG00000040785_ENSMUST00000117648|mus_hu|mus_mus_mus_hu_True|68_98 (ssRNA)
# RNA: GGGAGUUCUACAGUCCGACGAUCGGGCUGGGAUGACAGCAGACAGCCCUCGAUUCCAGGGGGAAAAAAAAAUAGCCGAUACUAAUUAAAAAGUGUUAAUGAUUUUUGAAAAUCAGAUUACAUCUAUAAAAGAUGAAAAGCAAACAACAGAGGAUUGAGCAUCA
# B8: chr3:142455422:142455423:-_ENSMUSG00000004591_ENSMUST00000043812|mus_mus|FALSE|FALSE (ssRNA)
# RNA: GGGAGUUCUACAGUCCGACGAUCGGGAGAACAACAGAGUGACAGCCUAGGAGAAAAAAGGGAAAAACAAAACAAAAAUCUAAUAAAAUUCCAGCCCAGUGAAGAUCAUGAUUUGCAAACAGGCAUAUGGUAAGAGCGAUACAACAACAGAGGAUUGAGCAUCA
# B9: 65373527_65373647_4270_3pUTR_ENSMUSG00000024589_ENSMUST00000163516|mouse|control|control (ssRNA)
# RNA: GGGAGUUCUACAGUCCGACGAUCAGGGAGGCAGGAGCAAUCGCCACGAGUGAUAUUCGUGAAAAAAAAAAAAAAAAUGGAAACAAAACCAGAUGUGACCUCCAUAAAGUGCCUUCAGAAGGGACGCAGAUACAGCAAAGGAAGCAACAGAGGAUUGAGCAUCA
# B10: chr14:49642940:49642941:-_ENSMUSG00000061244_ENSMUST00000162175|mus_mus|motif|central (ssRNA)
# RNA: GGGAGUUCUACAGUCCGACGAUCUAAAGCAUAAUCAAUAUGCUCAAUACAUAAAAAUUCCACAAGAAUGGUAAAAAUUCGGAAGGCAUUCCUUGGUAAAUCAGAAGGAUCAGAAAGCCUAUGACAUCUUUCAAAGGCUUGUUUCAACAGAGGAUUGAGCAUCA
# B11: chr7:74146866:74146867:+_ENSG00000077809_ENST00000416070|hu_hu|motif|central (ssRNA)
# RNA: GGGAGUUCUACAGUCCGACGAUCUUCCUUUGCAAGUAAUAUCCUCUCCAGGCGAGGAAUUCCGUAAGUAGAUGGCCUUCGGAAAGGAAUUCCUUCAGGAAGUCCUUCUACAUAAAGAUCUUCAACAUGAGACUGGAAAAGAGGCAACAGAGGAUUGAGCAUCA
# B12: 82880966_82885890_579_3pUTR_ENSMUSG00000000627_ENSMUST00000000641|mouse|control|control (ssRNA)
# RNA: GGGAGUUCUACAGUCCGACGAUCGCUGGAAACUGGACACAUCAAUAACCCCGCACUUCGGAUCAAAAGCGAAGGUGCCACACGUGAGGAGGUGAGAGGCAUUGGCAAUGGCGAGAAUCUGGAUAAAAUUGUGACAUUCGUCCUCAACAGAGGAUUGAGCAUCA
# B13: chr3:142455422:142455423:-_ENSMUSG00000004591_ENSMUST00000043812|mus_mus|motif|central (ssRNA)
# RNA: B8 RNA with U80G, A81G
# B14: 21140421_21141420_1149_CDS_ENSG00000141458_ENST00000269228|human|control|control (ssRNA)
# RNA: GGGAGUUCUACAGUCCGACGAUCCUCCAUCCCAUGGACUGGAAAAUCUGAAAACACAGGAGUGAUGGUAAAAGGUGCCUGUCCAUUGUCCUUAUUGAACAUGUAUUCAAUCCAGUUGGUGGCAUUACAGGCGUCAGCGUCCUUCAACAGAGGAUUGAGCAUCA
# Target: T1, UNK ZnF1-3
# Experiment: nsRBNS (natural sequence RNA bind-n-seq); RBNS binding buffer (assumed for nsRBNS): 25 mM Tris pH 7.5, 150 mM KCl, 3 mM MgCl2, 0.01% Triton X-100, 500 ug/ml BSA, 20 U/ml SUPERase-In, 4 C; UNK is unkempt and MSI1 is Musashi-1; names of the RNAs are library labels; protein concentration not given here; high values mean tight binding
row,Binder,binding signal
1,B1,0.772 enrichment R
2,B2,0.414 enrichment R
3,B3,0.728 enrichment R
4,B4,0.333 enrichment R
5,B5,1.69 enrichment R
6,B6,0.876 enrichment R
7,B7,3.34 enrichment R
8,B8,4.59 enrichment R
9,B9,6.96 enrichment R
10,B10,0.426 enrichment R
11,B11,0.729 enrichment R
12,B12,2.22 enrichment R
13,B13,5.45 enrichment R
14,B14,0.935 enrichment R
